Records with an inconclusive call do not appear. Calls of active or inactive are those of the source. Calls follow the shape of the full dose curve.
target: Tyrosine-protein kinase ABL1 (Homo sapiens) (UniProt P00519); experiment: ABL1 kinase (ABL1-N-HiBiT) enzymatic inhibition screen - Functional assay; conditions: luminescence; series mostly up to 57.5 µM
Source text: National Center for Advancing Translational Sciences (NCATS),
National Institute of Health (NIH), Maryland
Discovery and optimization of novel protein-binding ligands underlies many of the methods and applications of biology, drug discovery, clinical diagnostics, and environmental toxicology. Assays for detecting the interaction of, for example, a molecule with a macromolecular target also referred to here as the target of interest (TOI) is dependent on a compatible output technology. Depending on the nature and knowledge surrounding the TOI, whether a receptor, enzyme, regulatory subunit or scaffold, or a sequence-defined nucleic acid folded into a complex tertiary structure, assay strategies can vary widely.
Here we exploit ligand-biased changes in the structural dynamics of the target protein to control reporter alpha complementation allowing a non-competitive, non-functional, non-separation measure of ligand-target interaction.
Using a chemical library of >1,200 compounds enriched for scaffolds known to be associated with the inhibition of firefly luciferase (FLuc) activity (PubChem AIDs 2309) we first illustrate and compare the Structural Dynamics Response (SDR) assay vs. the standard functional FLuc enzyme assay (2). Secondly, we show the specificity and sensitivity of the SDR for the Abelson tyrosine kinase (ABL1) compared to the serine/threonine protein kinase A, using an enriched chemical library of 128 compounds selected, in part, for activity annotated with ABL1 kinase activity using the Pharos database (3).
(1) A. S. Dixon et al., NanoLuc Complementation Reporter Optimized for Accurate Measurement of Protein Interactions in Cells.
Chemistry & Biology, 19, 1060 - 1072 (2012).
(3) K. J. Kelleher et al., Pharos 2023: an integrated resource for the understudied human proteome. Nucleic Acids Res 51, D1405-D1416 (2023).
PROTOCOL TABLE (as described by Inglese J, Shamu CE and Guy RK. 2007)
SEQUENCE No. (e.g., 1, 2, 3, etc.); […] (e.g., C. elegans, Compounds, Incubation, Read, etc.); VALUE and DESCRIPTION.
1. Reagent. Dispense 4 uL ABL1-N-HiBiT enzyme per well at a final enzyme concentration of 10 nM in buffer with 87.5 uM ATP (functional assay) into columns 2-48 of four replicate Greiner 1536-well white, solid bottom high base, medium plates per assay. Dispense respective buffer without enzyme at 4 uL/well in column 1 of assay plates using BioRaptr 2.
2. Compounds. Library compounds added at 23 nL/well by pin transfer. DMSO neutral control and imatinib positive control added at 25 nL/well, transfer by Mosquito dispenser.
3. Incubation. Incubate enzyme and compounds at room temperature for 30 min, protected from light.
4. Reagent. (Functional assay) Transfer 25 nL of abltide peptide substrate to each well of four replicate kinase assay plates with Mosquito dispenser.
5. Incubation. (Functional assay) Kinase enzyme incubated with peptide substrate for 3 h at room temperature, protected from light.
6. Reagent. (Functional assay) Add 4 uL/well of Kinase-Glo Plus reagent (Promega) to kinase activity assay plates, in the presence of ATP.
7. Detector. (Functional assay) Luminescence measured using CCD-based camera (ViewLux) with settings as follows: Exposure, 1 sec; Gain, High; Speed, Slow; Binning, 2X.
Inglese J, Shamu CE and Guy RK, Reporting data from high throughput screening of small molecule libraries, Nature Chemical Biology, 2007, 3(8): 438-441. doi.org/10.1038/nchembio0807-438.

Chain of Tyrosine-protein kinase ABL1 (Homo sapiens) (P00519 whole entry, looked up): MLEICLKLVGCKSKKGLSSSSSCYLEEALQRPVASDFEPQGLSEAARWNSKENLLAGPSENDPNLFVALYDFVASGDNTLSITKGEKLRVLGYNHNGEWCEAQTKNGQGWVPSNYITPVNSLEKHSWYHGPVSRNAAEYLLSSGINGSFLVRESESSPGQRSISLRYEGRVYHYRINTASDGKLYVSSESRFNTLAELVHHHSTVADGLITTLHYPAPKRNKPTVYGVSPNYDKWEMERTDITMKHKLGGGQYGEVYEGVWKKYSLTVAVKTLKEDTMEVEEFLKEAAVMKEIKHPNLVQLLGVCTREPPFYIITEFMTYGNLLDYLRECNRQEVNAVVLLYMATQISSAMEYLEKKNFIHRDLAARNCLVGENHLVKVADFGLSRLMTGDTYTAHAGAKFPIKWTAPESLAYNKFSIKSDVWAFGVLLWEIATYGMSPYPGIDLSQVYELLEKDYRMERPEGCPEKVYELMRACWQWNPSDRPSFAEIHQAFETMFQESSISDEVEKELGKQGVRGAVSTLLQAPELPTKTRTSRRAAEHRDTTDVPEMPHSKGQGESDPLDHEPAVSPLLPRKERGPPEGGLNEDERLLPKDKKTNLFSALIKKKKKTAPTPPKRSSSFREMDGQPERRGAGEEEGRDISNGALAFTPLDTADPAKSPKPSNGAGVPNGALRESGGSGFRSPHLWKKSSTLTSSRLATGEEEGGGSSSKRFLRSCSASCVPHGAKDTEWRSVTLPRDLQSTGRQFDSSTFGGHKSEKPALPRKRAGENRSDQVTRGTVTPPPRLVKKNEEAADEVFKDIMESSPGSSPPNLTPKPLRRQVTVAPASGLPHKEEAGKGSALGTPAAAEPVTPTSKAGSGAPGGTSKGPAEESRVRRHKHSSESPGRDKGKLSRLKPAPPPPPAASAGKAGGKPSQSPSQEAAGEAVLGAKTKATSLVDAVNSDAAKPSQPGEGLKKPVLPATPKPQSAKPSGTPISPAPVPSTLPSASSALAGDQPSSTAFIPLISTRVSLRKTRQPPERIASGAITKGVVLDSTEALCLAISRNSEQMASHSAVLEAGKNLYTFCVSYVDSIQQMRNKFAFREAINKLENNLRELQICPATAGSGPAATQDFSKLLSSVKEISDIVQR

| Compound | outcome |
| --- | --- |
| C/C(O)=C(\C#N)C(=O)Nc1cc(Br)ccc1Br | inactive |
| CCNC(=O)C[C@@H]1N=C(c2ccc(Cl)cc2)c2cc(OC)ccc2-n2c(C)nnc21 | inactive |
| N#Cc1cn([C@@H]2O[C@H](CO)[C@H](O)[C@@H]2O)c2ncnc(N)c12 | inactive |
| Cc1[nH]nc2ccc(-c3cncc(OC[C@@H](N)Cc4c[nH]c5ccccc45)c3)cc12 | inactive |
| O=C(NCCCNc1nc(Nc2ccc(N3CCOCC3)cc2)ncc1C1CC1)C1CCC1 | inactive |
| O=[N+]([O-])O[C@H]1CO[C@H]2[C@@H]1OC[C@H]2O[N+](=O)[O-] | inactive |

Source: PubChem BioAssay AID1963317 (National Center for Advancing Translational Sciences (NCATS), 2024)
